From PubChem BioAssay
HPGD inh = qHTS Assay for Inhibitors of HPGD (15-Hydroxyprostaglandin Dehydrogenase) | 15-hydroxyprostaglandin dehydrogenase [NAD(+)] (Homo sapiens), P15428 | purified HPGD, NADH fluorescence kinetic, PGE2 substrate | Potency, µM, without a hit: top-dose activity change, negative = inhibition, hits mostly inhibitors | hit rate 4.3% among 150,000 | AID 894, 2007; note: potency is the fitted concentration of half-maximal effect
Target sequence (P15428 whole entry, looked up): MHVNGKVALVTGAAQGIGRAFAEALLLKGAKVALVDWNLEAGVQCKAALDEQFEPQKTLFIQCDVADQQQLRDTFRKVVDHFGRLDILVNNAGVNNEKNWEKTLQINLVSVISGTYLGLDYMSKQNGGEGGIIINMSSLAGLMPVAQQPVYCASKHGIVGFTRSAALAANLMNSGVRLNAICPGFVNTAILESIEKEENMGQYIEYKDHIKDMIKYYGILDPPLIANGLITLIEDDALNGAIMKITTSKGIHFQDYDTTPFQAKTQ
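20 nM HPGD preincubated 15 min at room temperature with compound in 50 mM Tris-HCl pH 8, 0.01% Tween 20. Started with 1 mM NAD+ and 30 uM prostaglandin E2; NADH fluorescence (360/450 nm) read 5 times over 30-s intervals, last minus first.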
IMPase cell inh = qHTS Assay for Identifying the Cell-Membrane Permeable IMPase Inhibitors; Inositol monophosphatase 1 (Rattus norvegicus), P97697; CHO-M1 cells, IP1 accumulation, HTRF TR-FRET ratio; inhibition (IP1 accumulation), % at 46.1 µM; 120,000 tested, under 10 active; AID 901, 2007; active = well fitted curve in the direction sought with a large enough effect in the signal ratio, not every such curve was filed as active; inconclusive = small, poorly fitted or top-dose-only effect, or a change in a side signal; inactive = no such curve, though single readings can be large or run the other way; the % refers to the signal ratio;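 note: cells stimulated with carbachol in lithium chloride buffer; plate controls were DMSO basal wells for no effect and reference inhibitor wells for full effect; higher means more IMPase inhibition seen as more IP1 and lower FRET ratio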
Target sequence (P97697 whole entry, looked up): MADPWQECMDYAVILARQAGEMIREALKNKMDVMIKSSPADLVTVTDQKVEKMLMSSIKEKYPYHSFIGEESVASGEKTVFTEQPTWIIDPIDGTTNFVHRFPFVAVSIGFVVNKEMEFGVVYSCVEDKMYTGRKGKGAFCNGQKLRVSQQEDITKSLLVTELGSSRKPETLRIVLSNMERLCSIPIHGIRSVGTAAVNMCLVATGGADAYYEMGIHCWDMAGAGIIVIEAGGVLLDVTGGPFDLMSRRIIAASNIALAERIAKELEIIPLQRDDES
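Elevated IP1 in lysates lowers TR-FRET signal (665/620 ratio and 620 channel reported). Cells were CHO-M1, given carbachol (50 uM as added) plus 50mM LiCl, pH 7.4, 30 min, 37C; compounds titrated up to 46 uM; AC50 by Hill equation.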
12-hLO inh = qHTS Assay for Inhibitors of 12-hLO (12-human lipoxygenase) | Polyunsaturated fatty acid lipoxygenase ALOX12 (Homo sapiens), P18054 | purified 12-hLO, xylenol orange hydroperoxide absorbance | Potency, µM (highest dose often 57.1 µM), inactives show at the highest dose activity change, negative = inhibition, usual class: inhibitors | hit rate 0.12% among 150,000 | AID 1452, 2008; active = well fitted curve in the direction sought with a large enough effect; inconclusive = small, poorly fitted or top-dose-only effect, or another doubt; inactive = no such curve, though single readings can be large; an effect the other way counts as inactive or inconclusive; note: potency is the fitted concentration of half-maximal effect; nearly all actives have a fitted effect of over 55% in size
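Purified human 12hLO (150 nM final) was preincubated with compounds for 15 min at room temperature in 25 mM Hepes pH 7.0, 0.01% Triton X-100, then reacted with 40 uM arachidonic acid for 30 min. Hydroperoxide was detected with ferrous iron/xylenol orange.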
ALDH1A1 block = qHTS Assay for Inhibitors of Aldehyde Dehydrogenase 1 (ALDH1A1); Purified ALDH1A1, NADH fluorescence, propionaldehyde substrate; Potency, µM (titrated, usually from 75.3 µM), without a hit: at the top dose activity, negative = inhibition, hits mostly inhibitors; hit rate 7.3% among 220,000;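 note: potency is the fitted concentration of half-maximal effect; plate controls were no enzyme wells and a reference inhibitor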
IMPase Li cell = qHTS Assay for Identifying the Cell-Membrane Permeable IMPase Inhibitors: Potentiation with Lithium; Potency, µM (highest dose often 59.4 µM), without a hit: at the highest dose activity, negative = IMPase inhibition, hits mostly inhibitors; hit rate 0.35% among 210,000; CHO-M1 cells, IP1 TR-FRET (IP-One), carbachol + lithium; AID 1457, 2008; active = well fitted curve in the direction sought with a large enough effect; inconclusive = small, poorly fitted or top-dose-only effect, or another doubt; inactive = no such curve, though single readings can be large; an effect the other way counts as inactive or inconclusive;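 note: IP1 builds up when IMPase is blocked and the TR-FRET signal falls; potency is the fitted concentration of half-maximal effect; plate controls were basal vehicle for no effect and high inhibitor control for full effect; nearly all actives have a fitted effect of over 50% in size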
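Readout is a homogeneous TR-FRET IP1 immunoassay (Ex 320, Em 665 and 620), where raised cytosolic IP1 lowers signal. Cells were CHO-M1 treated 30 min at 37C with test compounds plus a little lithium; AC50 values came from Hill-equation fitting.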
PNC assembly inh = High Content Assay for Compounds that inhibit the Assembly of the Perinucleolar Compartment | hit rate 3.1% among 140,000 | activity change (PNC), negative = inhibition, % at 10 µM | PC3M PTB-GFP, PNC prevalence imaging, 16 h; active compounds read low | AID 2417, 2010;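 active = readout at or below -70, meaning at least 70% loss of cells showing the perinucleolar compartment, a nuclear body marking cancer cells; inconclusive = readout between -30 and a set limit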;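 note: plate controls were DMSO wells for no effect and camptothecin positive control wells for full effect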
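Read-out is percentage of cells bearing a perinucleolar compartment, from automated 20x imaging of fixed, Hoechst-stained PC3M PTB-GFP cells. Cells were seeded 4 h, then exposed 16 h to compound (23 nl of library stock) in duplicate plates.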
Active calls of the source: *; ? = inconclusive; nt = no result given; [ ] = dose if it differs, or a comment. Hits are enriched below; roughly 11% of the tested compounds scored in any of these assays. Unless noted, calls come from the whole dose curve; as a rule, active = well fitted inhibition curve with a large enough effect (not every such curve was filed as active); inconclusive = small, poorly fitted or top-dose-only effect, or another doubt; inactive = no such curve, though single readings can be large or run the other way. Unless noted, % is set by controls: 0 for no effect and ±100 for the full control effect.

SMILES	HPGD inh	IMPase cell inh	12-hLO inh	ALDH1A1 block	IMPase Li cell	PNC assembly inh
CCC(c1nnnn1Cc1ccco1)N(Cc1cc2cc(C)cc(C)c2[nH]c1=O)CC1CCCO1 (stereo unspecified)	-15%	8	-7%	13µM*	35%[38.3 µM]	4
NS(=O)(=O)c1ccc(NC(=S)NCc2ccco2)cc1	nt	nt	nt	6.3µM*	6%	nt
CCC1CCc2c(sc(NC(=O)C3CC=CCC3C(=O)O)c2C#N)C1 (stereo unspecified)	32µM*	nt	-4%	1.8µM*	-6%	8
Brc1cccc(-c2cnn3c(-c4ccccc4)cc(-c4ccccc4)nc23)c1	nt	-8	nt	nt	nt	nt
CCOC(=O)c1c(NC(=O)CCN2CCOCC2)sc2c1CC(C)(C)OC2	-4%	-3	-3%	22µM*	-13%[38.3 µM]	?
COCC(=O)N1CCC[C@@]2(CCN(c3ccncc3)C2)C1	-3%	nt	1%	9%	7%	nt
COc1cc(NS(=O)(=O)c2ccc(NC(=S)NC(=O)c3sc4ccccc4c3Cl)cc2)nc(OC)n1	25µM*	?	-1%	11µM*	-17%	-20
COc1ccc(C)cc1NC(=O)CN1CCN(S(=O)(=O)c2ccc(C(C)C)cc2)CC1	-13%	7	2%	5µM*	4%[38.3 µM]	?
O=C(NCc1cccs1)c1ccccc1[N+](=O)[O-]	13µM*	nt	1%	8%	2%	?
Cc1nnc(SC(C)C(=O)Nc2ncc(Cl)cc2Cl)n1Cc1ccccc1 (stereo unspecified)	-10%	-3	-7%	-5%	0%[38.3 µM]	-4
Cc1ccccc1NC(=O)c1c(NC(=O)C(C)Oc2cccc(Cl)c2)sc2c1CCCC2 (stereo unspecified)	nt	-1	nt	nt	nt	nt
Cc1ccc(C(NC(=O)N2CCOCC2)C(Cl)Cl)cc1F (stereo unspecified)	4%	3	0%	20µM*	-6%	?
COC(=O)c1c(N2C(=O)CC(Sc3ccccc3C(=O)O)C2=O)sc(C)c1C (stereo unspecified)	nt	nt	nt	-1%	-5%	nt
Oc1ccc(-c2csc(-c3ccccc3)n2)cc1O	28µM*	8	13µM*	?	5%[38.3 µM]	?
CCOc1ccc(NC(=S)NNC(=O)c2ccc(Br)cc2)cc1	nt	nt	nt	?	3%	nt
CCOc1ccc(NC(=O)COc2ccc(OC)cc2)cc1	nt	nt	nt	3%	-10%	nt
O=C(CCc1nc2ccccc2c(=O)[nH]1)OCC(=O)N1CCN(S(=O)(=O)c2ccccc2)CC1	3%	-3	0%	-3%	-25%[38.3 µM]	42
COc1cc2ccc([C@H](C)NCC#N)cc2cc1OC	-9%	nt	-2%[11.4 µM]	-4%[13.5 µM]	6%	nt
COc1ncc2nc(CCc3ccccc3)c(=O)n(Cc3ccc(F)cc3)c2n1	-13%	nt	-8%	0%	18%	nt
NC(=S)SCCC(=O)O	-2%	nt	-2%[11.4 µM]	13%[13.5 µM]	1%	nt
Cc1cccc(-c2c3c(=O)n(C)c(=O)n(C)c3c3c(C)nc4ccccc4n23)c1	nt	9	nt	nt	nt	nt
CCCCN(C)C(=O)c1cn(CC)c2nc(C)ccc2c1=O	-16%	3	-4%	5%	-9%[38.3 µM]	-11
COCC(=O)N1CCC2(CC1)CN(C(=O)Nc1ccc(OC)cc1)C2	-7%	nt	0%	0%	3%	nt
CN(C)/C=N/c1sc2c(c1C#N)CCCC2	nt	nt	nt	2µM*	11%	nt
COC(=O)c1c(NC(=O)CC2SC(N)=NC2=O)sc2c1CCCC2 (stereo unspecified)	-15%	-13	1%	25µM*	4%	48
SMILES	HPGD inh	IMPase cell inh	12-hLO inh	ALDH1A1 block	IMPase Li cell	PNC assembly inh
CN(C)[C@H]1C(=O)C(C(=O)NCN2CCCC2)=C(O)[C@]2(O)C(=O)C3=C(O)c4c(O)cccc4[C@@](C)(O)[C@H]3C[C@@H]12	-20%	6[20.6 µM]	-8%[25.6 µM]	-2%[20.9 µM]	10%	nt
CCc1cc(-c2n[nH]c(=S)n2Cc2ccccc2)cs1	14µM*	8	-21%	5.6µM*	33%[38.3 µM]	51
C=CCn1c(=O)/c(=C/c2ccc(Cl)cc2)s/c1=C(/C#N)c1nnc2n1CCCCC2	25µM*	5	-8%	?	46%[38.3 µM]	13
Cn1c(C(=O)OCC(=O)NCc2cccs2)cc2sccc21	-21%	?	-2%	-7%	14µM*	-17
COc1cc(-c2coc3cc(OCc4ccccc4)c(OC)c(O)c3c2=O)cc(O)c1OC	?	nt	-8%	?	26%	nt
COc1ccc(S(=O)(=O)NCCOc2ccccc2)cc1-n1cnnn1	nt	nt	nt	8.9µM*	1%	nt
Cc1ccc(O)c(-c2cc(-c3ccccc3F)[nH]n2)c1	4.5µM*	9	4%	-3%	44%[38.3 µM]	31
COc1cc(NC(=O)c2cccs2)c(OC)cc1NC(=O)c1ccco1	?	nt	1%	?	6%	-114*
CO[C@H]1COC(=O)[C@H](C)NC(=O)C/C=C\[C@@H](C)[C@@H](NS(=O)(=O)c2ccc(C)cc2)COC(=O)[C@H](OCc2ccccc2)/C=C\[C@@H]1C	nt	nt	nt	0%[13.5 µM]	nt	nt
CC1Oc2ccccc2N(CC(=O)N(Cc2ccccc2)Cc2ccccn2)C1=O (stereo unspecified)	2%	3	-6%	14%	36%[38.3 µM]	?
Cc1cc(O)c2c(c1O)C(=O)C(O)=C(O)C2=O	?	nt	nt	?	33%	nt
Cc1cccc(NC(=O)c2ccccc2Br)n1	25µM*	5	-8%	?	-4%[38.3 µM]	57
COC(=O)C1=C(C(=O)OC)[C@@H]2Nc3ccccc3[C@@]23C[C@@H](C(=O)OC)N(S(=O)(=O)c2ccc(C#N)cc2)C3=N1	-11%	nt	0%[11.4 µM]	?	-3%	nt
Cc1cc(C)c(COc2ccc(/C=N/n3c(C)n[nH]c3=S)cc2)c(C)c1	10µM*	nt	-18%	?	8%	44
Cc1ccc(CCNC(=O)c2cccc(Nc3nc4ccccc4nc3-n3nc(C)cc3C)c2)cc1	nt	-2	nt	nt	nt	nt
O=C(NCc1ccccc1)c1cccc(OCC(=O)N2CCN(C(=O)c3ccco3)CC2)c1	-4%	2	-11%	16µM*	0%[38.3 µM]	40
